According to PubChem BioAssay AID504444 (National Center for Advancing Translational Sciences (NCATS), 2011):
Values joined by “and” are separate entries in the source; they are usually repeats but may differ in a detail not shown here. Equal values may be shown once. The campaign covered roughly 360,000 compounds. About 7,500 (2.1%) were called active. Entries that show only a call come without a potency. Roughly 20% stayed inconclusive and do not appear here. Calls come from the whole dose curve; as a rule, active = well fitted inhibition curve with a large enough effect; inconclusive = small, poorly fitted or top-dose-only effect, or effect the other way; inactive = flat fitted curve, though single readings scatter. The sample as a whole holds a higher share of actives than the screen did.

assay: Nrf2 qHTS screen for inhibitors; settings: A549 ARE-Fluc reporter, luciferase luminescence, 18-24 h; series mostly up to 46 µM; note: nearly all actives have a fitted effect of over 60% in size
Method in brief: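 A549 ARE_Fluc cells, 5000/well, 5% FBS OPTI-MEM; compounds in dose-response, 18-24 h at 37 °C/5% CO2; CellTiter-Fluor viability read (Ex 405/Em 525), then BugLite luciferase luminescence = Nrf2 activity.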
Potency is the fitted concentration of half-maximal effect.

Compound | Potency | activity change, negative = inhibition
Cn1c(CNC(=O)c2ccco2)nnc1SCC(=O)N1CCN(c2ccccc2)CC1 | inactive | –
COCCNC(=O)c1ccc(N2CCC3(CC2)OCCO3)c([N+](=O)[O-])c1 | inactive | –
COc1ccc(CCC(=O)Nc2ccc(Cl)c(S(=O)(=O)N3CCOCC3)c2)cc1OC | 18.4 µM (active) | –
CC(=O)c1cccc(NC(=O)c2nc(-c3ccccc3)n(-c3cccc(C)c3)n2)c1 | 18.4 µM (active) | –
O=C(Nc1ccc(NC(=O)c2ccc3c(c2)OCO3)cc1)c1cccc(Cl)c1 | inactive | –
O=C(NCCC(=O)N1O[C@@H]2C=C[C@H]1C2)OCC1c2ccccc2-c2ccccc21 | inactive | –
CNC(=S)N1CCN(c2ccccn2)CC1 | inactive | –
O=C(CN1C(=O)NC(Cc2ccccc2)(Cc2ccccc2)C1=O)NCC1CCCCC1 | 23.1 µM (active) | –
COc1ccc(Cl)cc1NC(=O)Cn1c(=O)c2ccccc2n2nncc12 | inactive | –
COc1ccc2c(c1)c(=Cc1ccc(N(C)C)cc1)c1cc(-c3ccccc3)[n+](C)n12 | 16.4 µM (active) | –
O=C(CCCCn1c(=O)c2ccccc2n(CC(=O)Nc2cccc(C(F)(F)F)c2)c1=O)NCc1ccc2c(c1)OCO2 | inactive | –
O=C(Nc1cccc(Cl)c1)OCc1ccccn1 | inactive | –
COc1cccc(CNS(=O)(=O)c2ccc3c(c2)CC(C)N3C(C)=O)c1 (stereo not drawn) | inactive | –
COc1ccc(CCNC(=O)c2nnc(CS(=O)(=O)c3ccccc3)o2)cc1OC | inactive | –
CCNC(=O)N(CC)C[C@H]1N[C@@](CC)(C(=O)OC)[C@H]2C(=O)N(Cc3ccccc3)C(=O)[C@@H]12 | inactive | –
Cc1ccc(S(=O)(=O)N2CCC(C(=O)N3CCCCCCC3)CC2)cc1 | inactive | –
CC(C)(C)OC(=O)C[C@@H]1C/C=C\C[C@@H](CC(=O)N(CCO)Cc2ccccc2)C(=O)N[C@H](Cc2ccccc2)COC1=O | inactive | –
O=C(Nc1ccncc1)c1c(F)cccc1F | 9.2 µM (active) | –
COc1cc(/C=N/NC(=O)Nc2ccccc2)ccc1OCCOc1ccccc1C | 14.6 µM (active) | –
COc1ccc2c(c1)CCc1c(C(=O)Nc3cc(C)ccc3O)noc1-2 | inactive | –
COc1cccc(Oc2ccc(N)cc2)c1 | inactive | –
Cc1ccc(C(=O)CC2(O)C(=O)N(CCc3ccccc3)c3ccc(Br)cc32)cc1 (stereo not drawn) | inactive | –
Cn1c(=O)c2c(nc(NCCc3ccccc3)n2Cc2ccccc2)n(C)c1=O | 14.6 µM (active) | –
O=C(c1ccc2c(c1)OCCO2)C1CCN(S(=O)(=O)c2cccc(F)c2)CC1 | 14.6 µM (active) | –

Compound | Potency | activity change, negative = inhibition
CCN(CC)c1ccc(NC(=O)CN2C(=O)c3cccnc3Oc3ccc(Cl)cc32)c(C)c1 | inactive | –
Cc1cc2c(cc3c(SCc4cccc(Cl)c4)nnc(C)n32)o1 | inactive | –
Cc1ccc(NC(=O)COC(=O)C2CC2)cc1S(=O)(=O)N1CCOCC1 | inactive | –
CCOc1ccccc1N(CC)C(=O)c1cc2ccc3cccnc3c2[nH]1 | inactive | –
Cc1cccc(N2CCN(c3ccc(NC(=O)/C=C\C(=O)O)cc3)CC2)c1 | inactive | –
COc1ccc(C2=Nn3c(nnc3-c3ccccc3OC)SC2)cc1OC1CCCC1 | 16.4 µM (active) | –
Cc1cccc(NC(=S)N2CCC(C(=O)c3ccc(F)cc3)CC2)c1 | inactive | –
CCOc1cc(N2CCOCC2)c(OCC)cc1NC(=O)COC(=O)[C@H](Cc1c[nH]c2ccccc12)NC(C)=O | inactive | –
COc1ccc(CNc2nc(-c3ccc(Cl)cc3)cc(C(F)(F)F)n2)cc1 | – | 0.506% [at 9.27 µM] (inactive)
Cc1ccc(Cl)cc1NC(=O)c1ccccn1 | inactive | –
CCOc1ccc(C(=O)c2cn(Cc3ccccc3OC)c3ccc(F)cc3c2=O)cc1 | inactive | –
O=C(NCc1cccnc1)c1ccc(CS(=O)(=O)c2ccc(Br)cc2)o1 | 14.6 µM (active) | –
Cc1ccc(NC(=O)C2CC2)cc1S(=O)(=O)N1CCOCC1 | inactive | –
Cc1ccc(S(=O)(=O)c2cc3c(=O)n4cccc(C)c4nc3n(CCc3ccccc3)c2=N)cc1C | inactive | –
CN(CCc1ccccc1)C(=O)c1cccc(NC(=O)Cc2cccc(NC(=O)C3CCCN(C(=O)CCc4ccccc4)C3)c2)c1 (stereo not drawn) | 23.1 µM (active) | –
CCC(=O)OCCNc1nc(-c2ccccc2)nc2ccccc12 | inactive | –
CCN(C[C@H]1N[C@@](Cc2ccccc2)(C(=O)OC)[C@H]2C(=O)N(Cc3ccccc3)C(=O)[C@@H]12)C(=O)c1ccc(C)cc1 | inactive | –
CCOc1ccc(NC(=O)c2ccc(NC(=O)COC(=O)c3ccc(NC(=O)CC#N)cc3)cc2)cc1 | inactive | –
Cc1ccc(C)c(N2CCN(C(=O)Cn3nc(C)c4sc5ccccc5c4c3=O)CC2)c1 | inactive | –
Cc1ccc(NC(=O)c2ccc(S(=O)(=O)NCC3CCCO3)cc2)cc1C (stereo not drawn) | inactive | –
Cc1ccc(C)c(N2CCN(CCCNC(=O)Nc3ccc(Cl)cc3)CC2)c1 | inactive | –
Cc1cc(C)cc(NS(=O)(=O)c2ccc(Oc3ncc(C(F)(F)F)cc3Cl)cc2)c1 | 4.11 µM (active) | –
COc1cc(CN(CC2CCCO2)C(=O)c2ccccc2F)cc(OC)c1OC (stereo not drawn) | inactive | –
Cc1cc(=O)[nH]c(SCc2cccc(F)c2)n1 | inactive | –

Compound | Potency | activity change, negative = inhibition
O=C(COc1ccc(Cl)cc1)Nc1ccc(-c2nc3cc(Cl)ccc3o2)c(O)c1 | inactive | –
CCn1c(C(=O)Nc2cc(Cl)ccc2C)cc2sc(Cl)cc21 | inactive | –
CCOC(=O)c1c(-c2ccccc2)oc2cc(Br)c(O)cc12 | inactive | –
CCc1ccc(Oc2coc3cc(OC(=O)c4cc5ccccc5oc4=O)ccc3c2=O)cc1 | 4.61 µM (active) | –
Cc1nc2ccc(S(=O)(=O)N(CC(=O)Nc3ccc(F)cc3)Cc3ccccc3)cc2s1 | inactive | –
CCOC(=O)C1=CN(Cc2ccc(Br)cc2)S(=O)(=O)N(C)C1C (stereo not drawn) | inactive | –
CCCCNc1nc2c(c(=O)[nH]c(=O)n2C)n1CCOc1ccccc1 | inactive | –
O=[N+]([O-])c1ccccc1S(=O)(=O)Nc1cccc2cccnc12 | 5.8 µM (active) and 11.6 µM (active) | –
O=C(CN1CCN(c2ccc(Cl)cc2)CC1)c1ccccc1 | inactive | –
CCC(CO)Oc1cc(NCc2ccccc2)c2ncn(C3CCCC3)c2c1 (stereo not drawn) | inactive | –
O=C(Nc1cccc(C(=O)NC2CC2)c1)c1ccc(F)c(S(=O)(=O)N2CCOCC2)c1 | inactive | –
CCn1c(O)c(N=NC(=O)c2cccc(S(=O)(=O)N3CCCCC3)c2)c2ccccc21 | 20.6 µM (active) | –
Cc1cc(NC(=O)CSc2nnnn2-c2ccc(F)cc2)no1 | inactive | –
COc1cccc(CN2CCc3nc(SCC(=O)Nc4ccccc4)[nH]c(=O)c3C2)c1 | inactive | –
CC(C)(C)OC(=O)C[C@H]1C/C=C\C[C@@H](CC(=O)N[C@H](CO)Cc2ccccc2)C(=O)NC[C@@H](c2ccccc2)OC1=O | inactive | –
Cn1c(=O)[nH]c(=O)c2c1nc(NCCc1ccccc1)n2Cc1ccc(F)cc1 | inactive | –
CCCn1c(NCc2ccc(N(CC)CC)cc2)nc2ccccc21 | inactive | –
CCOc1ccc(C2C(C(=O)Nc3ccc(Cl)cc3)=C(C)Nc3nc(C(F)(F)F)nn32)cc1 (stereo not drawn) | inactive | –
CCOC(=O)c1ccc(NC(=O)C2CC(=O)N(c3ccc4c(c3)OCCO4)C2)cc1 (stereo not drawn) | inactive | –
Cc1ccc(Oc2nc(-c3ccccn3)nc3ccccc23)cc1 | inactive | –
O=C(NCCS(=O)(=O)NCc1ccc(F)cc1)c1ccccc1 | inactive | –
COc1ccc(-n2c(=O)c3sc4ccccc4c3n(CC(=O)Nc3cccc(C)c3)c2=O)cc1 | inactive | –
CN(C)c1ccc(C2N(C)C(=O)c3ccccc3N2C)cc1 (stereo not drawn) | inactive | –
COc1ccccc1-c1noc(-c2ccc(NCc3ccccc3)c([N+](=O)[O-])c2)n1 | inactive | –

Compound | Potency | activity change, negative = inhibition
Cc1ccc(NS(=O)(=O)c2cccs2)cc1S(=O)(=O)N1CCCCCC1 | 7.31 µM (active) | –
CN1CCOC1c1ccc(C2OCCN2C)cc1 (stereo not drawn) | inactive | –
Cc1ccc(S(=O)(=O)/N=C(\N)c2ccc(F)cc2)cc1 | inactive | –
CCn1c2ccccc2c2cc(CN3CCN(Cc4cccc(Cl)c4)CC3)ccc21 | inactive | –
O=S(=O)(c1ccc(Br)cc1)c1nc(-c2ccccc2)oc1NCc1cccnc1 | 20.6 µM (active) | –
CC(C)=C1SC(N2CCN(c3ccc(C)c(Cl)c3)CC2)=NC1=O | inactive | –
CCOC(=O)C1CCN(C(=O)CN2C(=O)NC(C)(c3ccc4cc(OC)ccc4c3)C2=O)CC1 (stereo not drawn) | inactive | –
COc1ccc(CNCCCn2cnc3c(OCc4ccccc4)ncnc32)cc1 | inactive | –
COc1ccc(-c2cc(-c3nc(-c4cc(OC)c(OC)c(OC)c4)no3)[nH]n2)c(OC)c1 | inactive | –
CN(C)C(=O)CCc1ccc2c3c([nH]c2c1)[C@]1(CCc2ccccc2)[C@@H](C(=O)N2CCCCC2)C[C@H](CC(=O)NCCC2=CCCCC2)C(=O)N1CC3 | inactive | –
CCNC(=O)N1c2ccccc2Sc2ccccc21 | inactive | –
O=C(CNC(=O)c1ccc(Cl)c(C(F)(F)F)c1)OC(C(=O)Nc1cc(C(F)(F)F)ccc1Cl)c1ccccc1 (stereo not drawn) | inactive | –
Cc1ccc(C(CC(=O)O)NC(=O)c2ccc(S(=O)(=O)N3CCCC3)cc2)cc1 (stereo not drawn) | inactive | –
CCC1([N+](=O)[O-])COC(c2ccc(C)cc2)OC1 (stereo not drawn) | inactive | –
Cc1ccc(CN(C(=O)c2ccccc2[N+](=O)[O-])c2ccccn2)cc1 | inactive | –
Cc1cn(COC/C=C/c2ccccc2)c(=O)[nH]c1=O | inactive | –
O=C(O)CN1CCN(C(c2ccccc2)c2ccccc2)CC1 | inactive | –
O=C(NCCCN1CCOCC1)c1cn(-c2ccccc2)nc1-c1ccc(F)cc1 | inactive | –
COc1cc(C2c3c(oc4ccccc4c3=O)C(=O)N2c2nc(C)c(C)s2)ccc1O (stereo not drawn) | inactive | –
CC(=O)c1ccc(N2CCN(C(=O)c3ccc(Cl)c(S(=O)(=O)NC4CC4)c3)CC2)c(F)c1 | inactive | –
O=C(CSc1nc2ccccc2c(=O)n1Cc1ccc(F)cc1)NCC1CCCO1 (stereo not drawn) | inactive | –
